# TGFb inhibitor – qHTS for Inhibitors of TGF-b | HepG2 CAGA-GFP TGF-b/SMAD3 reporter, GFP fluorescence, 18 h; TGF-beta stimulated, 500 pg/mL final | hit rate 1.2% among 410,000 | Potency, µM (doses to about 46.1 µM), for the others: top-dose activity, negative = inhibition, actives largely listed as inhibitors; note: potency is the fitted concentration of half-maximal effect; % is set by controls: 0 for no effect and ±100 for the full control effect; nearly all actives have a fitted effect of over 65% in size
#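 First, reporter cells (HEPG2 CAGA-GFP) rested 2 h at 37 degrees C. Next, compounds were pinned in and TGF-beta added to 500 pg/mL final. After 18 h, GFP was imaged per cell and summed per well.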
# TDP1 cell CPT – qHTS for Inhibitors of human tyrosyl-DNA phosphodiesterase 1 (TDP1): qHTS in cells in presence of CPT | chicken DT40 Tdp1-/-;hTDP1 cells + 20 nM CPT, ATP luminescence, 48 h | hit rate 12% among 420,000 | Potency, µM (top dose mostly 46.2 µM), for inactives: at the top dose activity change, negative = growth inhibition, most hits filed as inhibitors | AID 686979, 2013; note: potency is the fitted concentration of half-maximal effect; % is set by controls: 0 for no effect and ±100 for the full control effect; nearly all actives have a fitted effect of over 55% in size
#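 Cell growth measured by CellTiter-Glo luminescence after a minimum 48 h, 37 C compound exposure with 20 nM CPT in Tdp1-knockout DT40 cells stably expressing hTDP1, seeded 400/well; qHTS titration format.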
# HepG2 viability – qHTS for Inhibitors of TGF-b: Cytotox Counterscreen | Potency, µM (titrated, usually from 46.1 µM), inactives show at the top dose activity change, negative = cytotoxicity, most hits filed as cytotoxic | AID 588856, 2011 | hit rate 0.76% among 410,000 | HepG2 CAGA-GFP viability, ATP luminescence, 18 h; note: potency is the fitted concentration of half-maximal effect
#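 CellTiter-Glo luminescence gave cytotoxicity after 18 hours at 37 degrees C. The cells were HepG2 CAGA-GFP in 1% FBS DMEM, stimulated with 500 pg/mL TGF-beta after compound addition. %Activity was normalised to no-cell wells (complete cell-killing) and DMSO (no toxicity), and curves were fitted and classified.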
# IL-1B inflam inh – qHTS for Inhibitors of Inflammasome Signaling: IL-1-beta AlphaLISA Primary Screen | hit rate 4.7% among 360,000 | AID 743279, 2014 | activity change, % at 57.5 µM | THP-1 LPS/ATP IL-1B secretion, AlphaLISA, 16 h; hits give low values; in the data active = activity change below about -50%; inconclusive = mostly about -30% to -49%; note: % is set by controls: 0 for no effect and ±100 for the full control effect
#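 THP-1 cells pretreated 1 hr with compounds (up to 57.5 uM final), then stimulated with LPS (250 ng/mL final) plus ATP (1.25 mM final); secreted IL-1B measured by AlphaLISA after 16 hr, decreased signal indicating inhibition.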
# TDP1 inh – qHTS Assay for Inhibitors of Tyrosyl-DNA Phosphodiesterase (TDP1). Tyrosyl-DNA phosphodiesterase 1 (Homo sapiens), Q9NUW8. recombinant TDP1, AlphaScreen DNA substrate cleavage. Potency, µM (top dose mostly 130 µM), inactives show at the top dose activity change, negative = inhibition, most hits filed as inhibitors. hit rate 0.28% among 350,000; note: potency is the fitted concentration of half-maximal effect; % is set by controls: 0 for no effect and ±100 for the full control effect; nearly all actives have a fitted effect of over 40% in size
# Target sequence (Q9NUW8 whole entry, looked up): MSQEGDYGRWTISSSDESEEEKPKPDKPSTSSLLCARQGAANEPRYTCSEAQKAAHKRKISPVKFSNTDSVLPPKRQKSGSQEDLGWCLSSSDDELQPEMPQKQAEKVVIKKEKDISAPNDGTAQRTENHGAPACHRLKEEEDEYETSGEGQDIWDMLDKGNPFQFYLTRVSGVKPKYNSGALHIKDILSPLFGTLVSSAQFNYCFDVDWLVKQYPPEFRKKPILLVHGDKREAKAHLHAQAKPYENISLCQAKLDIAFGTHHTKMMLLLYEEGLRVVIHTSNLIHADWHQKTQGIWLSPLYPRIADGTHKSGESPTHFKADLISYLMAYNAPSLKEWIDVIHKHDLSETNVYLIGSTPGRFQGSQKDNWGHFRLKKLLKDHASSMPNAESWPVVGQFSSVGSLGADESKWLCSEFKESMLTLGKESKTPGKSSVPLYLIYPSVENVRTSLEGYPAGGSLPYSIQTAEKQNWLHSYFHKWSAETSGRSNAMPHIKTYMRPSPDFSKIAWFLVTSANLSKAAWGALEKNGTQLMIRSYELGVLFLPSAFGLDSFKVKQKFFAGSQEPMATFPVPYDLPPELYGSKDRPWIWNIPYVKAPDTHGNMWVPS
#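 Enzyme-compound mixtures sat 15 min at room temperature, followed by a 5 min reaction with 15 nM final substrate and 10 min with AlphaScreen beads. Recombinant human Tdp1 was used at 1 nM final.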
# TDP1 cell noCPT – qHTS for Inhibitors of human tyrosyl-DNA phosphodiesterase 1 (TDP1): qHTS in cells in absence of CPT; DT40 Tdp1-/- hTDP1 cells, no CPT, ATP luminescence, 48 h; AID 686978, 2013; Potency, µM (titrated, usually from 46.2 µM), for the others: top-dose activity change, negative = growth inhibition, hits mostly inhibitors; hit rate 15% among 420,000; note: potency is the fitted concentration of half-maximal effect; % is set by controls: 0 for no effect and ±100 for the full control effect; nearly all actives have a fitted effect of over 55% in size
#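 Camptothecin absent (DMSO only). Human TDP1-complemented DT40 knockout cells, 400 cells/well, 37 °C for minimum 48 hr; ATP measured via CellTiter-Glo, 30 min dark incubation, luminescence.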
# Starred values were filed as active, the others as inactive; i = inactive; ? = inconclusive; nt = no result shown; ! = not active in a repeat; [ ] = remark or other dose. Shown are actives, neighbours in structure and some others; about 19% of the full set was active somewhere. Unless noted, calls come from the whole dose curve; as a rule, active = well fitted curve in the direction sought with a large enough effect; inconclusive = small, poorly fitted or top-dose-only effect, or another doubt; inactive = no such curve, though single readings can be large; an effect the other way counts as inactive or inconclusive.
SMILES,TGFb inhibitor,TDP1 cell CPT,HepG2 viability,IL-1B inflam inh,TDP1 inh,TDP1 cell noCPT
O=C(NCc1ccccc1Cl)c1cc2c(s1)-c1ccccc1SC2,nt,?,-10%,nt,-13%,?
CC1=C(/C=C/C(C)=C\C=C\C(C)=C\C(=O)O)C(C)(C)CCC1,nt,-13%[4.12 µM],nt,nt,11%,26µM*!
COc1ccc(-c2oc(=O)c3cc(OC)c(OC)cc3c2/C=C/c2ccc(F)cc2)cc1,?,-8%,-2%,5,1%,?
O=C(Nc1cccnc1)c1cc(-c2cccc(Br)c2)nc2ccccc12,?,?,-12%,1,5%,16µM*
CC(=O)OCC1=C[C@@H]2OC(=O)C3=CO[C@@H](O[C@@H]4O[C@H](CO)[C@@H](O)[C@H](O)[C@H]4O)[C@H]1[C@@H]32,10%,0%,0%,14,1%,-26%
CCOC(=O)c1ccc(NCCOC)c([N+](=O)[O-])c1,0%,-8%,0%,4,4%,-5%
Cc1ccc(NCC(=O)N/N=C\c2ccc([N+](=O)[O-])o2)cc1,11µM*,13µM*,13µM*,-64*,6%,18µM*
O=C(NC1(O)C(=O)c2ccccc2C1=O)c1ccccc1,-4%,26µM*,11%,-8,-2%,?
COCCn1c(SCC(=O)Nc2nnc(C)s2)nnc1-c1cc2ccccc2cc1O,-10%,-20%,3%,5,-7%,-8%
S=c1nc(-c2csc3c2CCCC3)[nH][nH]1,-23%,16µM*,-16%,0,4%,16µM*
Cc1[nH]c2ccccc2c1/C=C/c1nc2ccccc2c(=O)n1CCO,-4%,6.5µM*,-24%,-84*,-10%,4.6µM*
CCCCc1c(-c2ccccc2OC)ncn1CCc1ccc(Cl)cc1,nt,?,nt,?,nt,21µM*
O=C(COC(=O)CC1CC2CCC1C2)Nc1ccccc1[N+](=O)[O-] (stereo not given),13%,12%,-3%,-8,7%,-19%
CNc1nc(-c2ccc3c(c2)CCN3C(=O)c2ccccc2C)cs1,-13%,?,-25%,-10,10%,16µM*
CC(=O)c1ccc(N2CCN(c3nc4ccccc4c4nc(-c5cccc(C)c5)nn34)CC2)cc1,0%,-8%,-13%,nt,6%,-13%
Cn1c(=O)[nH]c(=O)c2c1nc(N1CCOCC1)n2Cc1ccccc1,?,?,-17%,nt,-2%[12.3 µM],-27%
CC1=C(C(=O)Nc2ccccc2C)C(c2ccco2)n2ncnc2N1 (stereo not given),?,-8%,-27%,nt,-3%,-26%
CCC(=O)N1CCc2cc(Br)cc(S(=O)(=O)CCC(=O)NCc3ccc(C)cc3)c21,-12%,1%,0%,nt,3%,0%
O=C1CCc2cc(S(=O)(=O)Nc3cccc(Br)c3)ccc2N1,nt,nt,nt,nt,0%,nt
O=C(Nc1cccc(Cl)c1)OCCOC(=O)Nc1cccc(Cl)c1,?,?,-28%,?,nt,21µM*
CSc1cccc(NC(=O)C2CCN(S(=O)(=O)c3ccc4c(c3)CCCN4C(=O)C3CCC3)CC2)c1,10%,?,-12%,nt,0%,12µM*
Cc1oc2ncn(C)c(=O)c2c1C(=O)NCc1ccc(Cl)cc1,10%,-23%,11%,nt,-7%,?
CSc1ccc(OC2(C)CCN(Cc3ccc4c(c3)OCCO4)C2)cc1 (stereo not given),?,26µM*,-27%,-11,nt,?
Cc1ccc(NC(=S)NC(=O)C2CCCCC2)c(Br)c1,0%,?,-6%,46,-3%,15µM*
O=C(O)c1nn(CC(=O)N2CCCCCC2)c(=O)c2ccccc12,?,6%,-20%,16,-1%,8%
SMILES,TGFb inhibitor,TDP1 cell CPT,HepG2 viability,IL-1B inflam inh,TDP1 inh,TDP1 cell noCPT
COc1ccc(-c2nn(-c3ccccc3)cc2CO)cc1OC,0%,?,2%,-11,1%,-27%
CCOc1ccc(N(CC(=O)Nc2cccc(F)c2)S(=O)(=O)c2c(C)noc2C)cc1,-26%,?,1%,-1,1%,21µM*
CN1/C(=C/C(=O)COC(=O)C2COc3ccccc3O2)C(C)(C)c2ccccc21 (stereo not given),12%,26µM*,8%,10,nt,21µM*
CSc1ccc(-c2sc(Nc3cccc4ccccc34)n[n+]2-c2ccccc2)cc1,?,?,-43%,-17,nt,?
Cc1cccnc1C(NC(=O)C1CCN(CCOc2ccc(F)cc2)CC1)c1ccc(F)cc1 (stereo not given),-10%,?,-14%,?,nt,?
COc1ccc(NC(=O)c2cc(C3CCCCN3C(=O)C3CCCCC3)on2)c(C)c1 (stereo not given),-22%,?,-7%,-14,nt,?
COc1cc2sc3cc(NCCCN4CCOCC4)ccc3c(=O)c2cc1OC,-13%,?,-16%,-75*,1%,?
COc1ccc(C(=O)Nc2cc(-c3nc4ncccc4o3)ccc2C)cc1Br,0%,?,-5%,nt,1%[12.3 µM],?
COc1ccc(CCNC(=O)C(=O)NCC(c2ccco2)S(=O)(=O)c2ccc(C)cc2)cc1 (stereo not given),12%,-23%,10%,nt,3%,-29%
COc1cccc(C2c3[nH]c4ccccc4c3CCN2CCCn2cccn2)c1 (stereo not given),22%,?,-8%,-19,3%,?
CN(C)CCCN(C(=O)COc1ccccc1)c1nc2cc3c(cc2s1)OCO3,4%,9%,20%,i,7%,-29%
O=C(/C=C/c1ccc(F)cc1)NC(=S)NNC(=O)[C@H]1C[C@@H]1c1ccccc1,-14%,?,-17%,18,-2%,23µM*
O=C(C[C@@H]1C[C@@H]2c3cc(NS(=O)(=O)c4ccc(F)cc4)ccc3O[C@@H]2[C@H](CO)O1)NCc1ccc(Oc2ccccc2)cc1,?,?,-53%,-11,nt,?
CCCN1C(=O)CN(C2CCCCCC2)C(=O)C1c1ccc(C)cc1 (stereo not given),-27%,?,2%,13,-2%,?
COc1ccc(-c2cc(C(F)(F)F)n3nc(C(=O)Nc4cccc(C(F)(F)F)c4)c(Br)c3n2)cc1,?,13µM*,-21%,nt,-1%[12.3 µM],?
